This is part of a sample that, as a whole, favours compounds with a hit. Of some 83,000 tested, about 20% had one in any assay.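 Cell lines were cultured in 96-well plates, exposed to a single compound concentration, and assessed for percent growth 48 hours later.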 A number with no mark means an inactive call. Activity calls are given as the source filed them. How the source made its calls: active means growth percent below 10; inactive means the rest.
Columns and labels:
Assay in all cases: NCI-60 one-dose screen, 48 h (100 = growth as untreated, 0 = no growth, -100 = all killed)
Conditions in all cases: 10 µM unless noted
T-47D breast = test system: T-47D breast
BT-549 breast = test system: BT-549 breast
MDA-MB-435 melanoma = test system: MDA-MB-435 melanoma
SW-620 colon = test system: SW-620 colon
HCT-116 colon = test system: HCT-116 colon
KM12 colon = test system: KM12 colon
HCC-2998 colon = test system: HCC-2998 colon

## CCOC(=O)c1[nH]c(=O)c2c(C)nc(-c3ccccc3)cc2c1O
T-47D breast
  growth: 101%
BT-549 breast
  growth: 146%
MDA-MB-435 melanoma
  growth: 109%
SW-620 colon
  growth: 98.3%
HCT-116 colon
  growth: 95%
KM12 colon
  growth: 110%

## C/C(=N\NC(=O)c1ccccc1O)c1cccc(/C(C)=N/NC(=O)c2ccccc2O)n1
T-47D breast
  growth: 41.8%
BT-549 breast
  growth: -2.08% (active)
MDA-MB-435 melanoma
  growth: 40%
SW-620 colon
  growth: 31.2%
HCT-116 colon
  growth: 27.1%
HCC-2998 colon
  growth: 18.4%
KM12 colon
  growth: 22.6%

## Cc1nc2sc(C(=O)Nc3cccc(Cl)c3C)c(N)c2cc1C(=O)c1ccccc1
T-47D breast
  growth: 36.8%
BT-549 breast
  growth: 7.58% (active)
MDA-MB-435 melanoma
  growth: -37.4% (active)
SW-620 colon
  growth: 27%
HCT-116 colon
  growth: 13.1%
HCC-2998 colon
  growth: 7.04% (active)
KM12 colon
  growth: 13%

## N#Cc1c(N)nnn1Cc1cc(=O)oc2c1ccc1ccccc12
T-47D breast
  growth: 92.3%
BT-549 breast
  growth: 99.9%
MDA-MB-435 melanoma
  growth: 105%
SW-620 colon
  growth: 97.7%
HCT-116 colon
  growth: 106%
HCC-2998 colon
  growth: 105%
KM12 colon
  growth: 103%

## COc1ccc2nc3ccc(OC)cc3c(SCCCN)c2c1
T-47D breast
  growth: 76.5%
BT-549 breast
  growth: 95.5%
MDA-MB-435 melanoma
  growth: 87.3%
SW-620 colon
  growth: 18.3%
HCT-116 colon
  growth: -49.8% (active)
HCC-2998 colon
  growth: 105%
KM12 colon
  growth: 83.2%

## C=C(CNCCc1ccc(O)cc1)[C@@H]1CC[C@]2(CO)CC[C@]3(C)[C@H](CC[C@@H]4[C@@]5(C)CCC(NCCO)C(C)(C)[C@@H]5CC[C@]43C)[C@@H]12 (some centres undefined)
T-47D breast
  growth: -64.2% (active)
BT-549 breast
  growth: -68.1% (active)
MDA-MB-435 melanoma
  growth: -92.1% (active)
SW-620 colon
  growth: -82.4% (active)
HCT-116 colon
  growth: -92.5% (active)
HCC-2998 colon
  growth: -84.3% (active)
KM12 colon
  growth: -25.8% (active)

## O=C(Nc1cccc([N+](=O)[O-])c1)c1cc2ccccc2cc1O
T-47D breast
  growth: 3.67% (active)
BT-549 breast
  growth: -7.42% (active)
MDA-MB-435 melanoma
  growth: -1.29% (active)
SW-620 colon
  growth: 6.15% (active)
HCT-116 colon
  growth: 7.4% (active)
KM12 colon
  growth: -10.3% (active)

## O=C1/C(=C\c2cn(-c3ccccc3)nc2-c2ccc(-c3cccs3)cc2)CCc2ccccc21
T-47D breast
  growth: 66.4%
BT-549 breast
  growth: 70%
MDA-MB-435 melanoma
  growth: -24.6% (active)
SW-620 colon
  growth: 41.9%
HCT-116 colon
  growth: 43.7%
HCC-2998 colon
  growth: 79.8%
KM12 colon
  growth: 49.4%

## CCN(c1ccc(Cl)cc1)c1nc(-c2ccc([N+](=O)[O-])cc2)cs1
T-47D breast
  growth: 77.2%
BT-549 breast
  growth: 115%
MDA-MB-435 melanoma
  growth: 103%
SW-620 colon
  growth: 91.7%
HCT-116 colon
  growth: 97.9%
HCC-2998 colon
  growth: 98.7%
KM12 colon
  growth: 93.2%

## Cc1cc2c(O)c(-c3cccc(Cl)c3)c3sc(=O)oc3c2cc1C
T-47D breast
  growth: 14.8%
BT-549 breast
  growth: 58.8%
MDA-MB-435 melanoma
  growth: 28.9%
SW-620 colon
  growth: 35%
HCT-116 colon
  growth: 18.1%
HCC-2998 colon
  growth: 73.1%
KM12 colon
  growth: 64.3%

## CCC(C)N(c1ccc(Cl)cc1)c1nc(-c2ccc(Br)cc2)cs1 (centres undefined)
T-47D breast
  growth: 78.7%
BT-549 breast
  growth: 121%
MDA-MB-435 melanoma
  growth: 101%
SW-620 colon
  growth: 95.5%
HCT-116 colon
  growth: 91%
HCC-2998 colon
  growth: 108%
KM12 colon
  growth: 91.5%

## COc1ccc(-c2nn(-c3ccccc3)cc2/C=C2/SC(=S)N(C)C2=O)cc1
T-47D breast
  growth: 35.1%
BT-549 breast
  growth: 102%
MDA-MB-435 melanoma
  growth: 84.9%
SW-620 colon
  growth: 66.8%
HCT-116 colon
  growth: 31%
HCC-2998 colon
  growth: 98.9%
KM12 colon
  growth: 98.4%

## CC1Cc2c(Cl)ncnc2N(C)c2ccc(F)cc21 (centres undefined)
T-47D breast
  growth: 92.5%
BT-549 breast
  growth: 108%
MDA-MB-435 melanoma
  growth: 102%
SW-620 colon
  growth: 106%
HCT-116 colon
  growth: 87.5%
HCC-2998 colon
  growth: 103%
KM12 colon
  growth: 99.9%

## CCOC(=O)C#Cc1c(C(=O)OCC)nnn1[C@@H]1O[C@H](CO)[C@H]2OC3(CCCCC3)O[C@H]21
T-47D breast
  growth: 13.2%
BT-549 breast
  growth: 94.2%
MDA-MB-435 melanoma
  growth: 79.7%
SW-620 colon
  growth: -70.9% (active)
HCT-116 colon
  growth: 66.5%
HCC-2998 colon
  growth: 85.4%
KM12 colon
  growth: 94.5%

## COc1ccc(-c2ccc3cnc4sc(-c5ccc(OC)cc5)nc4c3n2)cc1
T-47D breast
  growth: 76.3%
BT-549 breast
  growth: 108%
MDA-MB-435 melanoma
  growth: 101%
SW-620 colon
  growth: 112%
HCT-116 colon
  growth: 94.5%
HCC-2998 colon
  growth: 93.1%
KM12 colon
  growth: 89.1%

## O=C(Cn1c2c(c3ccccc31)CCCC2)Nc1ccc(-c2nc3ccccc3s2)cc1
T-47D breast
  growth: 80.1%
BT-549 breast
  growth: 115%
MDA-MB-435 melanoma
  growth: 104%
SW-620 colon
  growth: 109%
HCT-116 colon
  growth: 125%
HCC-2998 colon
  growth: 108%
KM12 colon
  growth: 101%

## CC(C)N1CCN(Cc2ccc3c(NNC(=O)c4ccccc4)nc4cc(F)ccc4n23)CC1
T-47D breast
  growth: 20.3%
BT-549 breast
  growth: 45.6%
MDA-MB-435 melanoma
  growth: 30.5%
SW-620 colon
  growth: 24.9%
HCT-116 colon
  growth: 24.5%
HCC-2998 colon
  growth: 25%
KM12 colon
  growth: 23.1%

## CCN1CC(=O)N(/N=C2\C(=O)Nc3ccccc32)C1=S
T-47D breast
  growth: 73.6%
BT-549 breast
  growth: 88.5%
MDA-MB-435 melanoma
  growth: 98.2%
SW-620 colon
  growth: 87%
HCT-116 colon
  growth: 94.9%
HCC-2998 colon
  growth: 99.4%
KM12 colon
  growth: 94.7%

## Cc1c(-n2nnc(-c3nc4ccccc4s3)c2N)c(=O)n(-c2ccccc2)n1C
T-47D breast
  growth: 94.6%
BT-549 breast
  growth: 107%
MDA-MB-435 melanoma
  growth: 114%
SW-620 colon
  growth: 106%
HCT-116 colon
  growth: 103%
HCC-2998 colon
  growth: 95.4%
KM12 colon
  growth: 106%

## NC(=O)CCC(C(=O)O)N1C(=O)c2ccc(O)cc2C1=O (centres undefined)
T-47D breast
  growth: 102%
BT-549 breast
  growth: 101%
MDA-MB-435 melanoma
  growth: 94%
SW-620 colon
  growth: 111%
HCT-116 colon
  growth: 109%
KM12 colon
  growth: 103%

## O=C(CSc1nc2ccc([N+](=O)[O-])cc2[nH]1)Nc1cccc(C(F)(F)F)c1
T-47D breast
  growth: 6.1% (active)
BT-549 breast
  growth: 16.5%
MDA-MB-435 melanoma
  growth: 13.8%
SW-620 colon
  growth: 28.2%
HCT-116 colon
  growth: 12.8%
HCC-2998 colon
  growth: 30.7%
KM12 colon
  growth: 17.1%

## CN(C)c1ccc(/C=C/C(=O)c2ccc(-n3cc(CN4CCN(c5cc6c(cc5F)c(=O)c(C(=O)O)cn6C5CC5)CC4)nn3)cc2)cc1
T-47D breast
  growth: 76.8%
BT-549 breast
  growth: 32%
MDA-MB-435 melanoma
  growth: 64.7%
SW-620 colon
  growth: 43.2%
HCT-116 colon
  growth: -10.3% (active)
HCC-2998 colon
  growth: 79.3%
KM12 colon
  growth: 32.9%

## CCCCCCCCCCCCCCCCCCOc1ccccc1CC(=O)OCC[N+]1(C)CCCC1
T-47D breast
  growth: 62%
BT-549 breast
  growth: 67%
MDA-MB-435 melanoma
  growth: 23.4%
SW-620 colon
  growth: 21.4%
HCT-116 colon
  growth: 29.2%
HCC-2998 colon
  growth: 3.99% (active)
KM12 colon
  growth: 13.3%

## CN1CCN(c2ccc(NC(=O)c3cncnc3Nc3ccc(OCc4ccccn4)c(Cl)c3)cc2)CC1
T-47D breast
  growth: 53.7%
BT-549 breast
  growth: 77.9%
MDA-MB-435 melanoma
  growth: -60.2% (active)
SW-620 colon
  growth: 4.15% (active)
HCT-116 colon
  growth: -48% (active)
HCC-2998 colon
  growth: 67.4%
KM12 colon
  growth: 49.3%

## CCCCCOc1ccc(C(=O)/C(Br)=C/C(=O)O)cc1
T-47D breast
  growth: 92.6%
BT-549 breast
  growth: 110%
MDA-MB-435 melanoma
  growth: 104%
SW-620 colon
  growth: 111%
HCT-116 colon
  growth: 89.2%
KM12 colon
  growth: 107%

## O=[N+]([O-])C1C(c2ccccc2)C12c1ccccc1-c1ccccc12 (centres undefined)
T-47D breast
  growth: 57.6%
BT-549 breast
  growth: -42.3% (active)
MDA-MB-435 melanoma
  growth: -23.1% (active)
SW-620 colon
  growth: 3.12% (active)
HCT-116 colon
  growth: -18.8% (active)
HCC-2998 colon
  growth: -18.8% (active)
KM12 colon
  growth: 1.09% (active)

## COC(=O)c1c2c(c(C)[n+]([O-])c1C)C(=O)C=C(NCc1ccc(Br)cc1)C2=O
T-47D breast
  growth: -42.8% (active)
BT-549 breast
  growth: -93.5% (active)
MDA-MB-435 melanoma
  growth: -92.8% (active)
SW-620 colon
  growth: -17.2% (active)
HCT-116 colon
  growth: -17.2% (active)
KM12 colon
  growth: -11.3% (active)

## C[C@H](NC(=O)[C@@H](C)N)[C@H](Oc1ccc2c(cnn2-c2ccc(F)cc2)c1)c1ccc2c(c1)OCCO2
T-47D breast
  growth: 36.2%
BT-549 breast
  growth: 32.9%
MDA-MB-435 melanoma
  growth: 45.4%
SW-620 colon
  growth: 62%
HCT-116 colon
  growth: 38.6%
HCC-2998 colon
  growth: 28.1%
KM12 colon
  growth: 36.1%

## Cc1ccc(-c2nn(-c3ccccc3)cc2C=C2C(=O)ON=C2C(C)C)cc1
T-47D breast
  growth: 78.6%
BT-549 breast
  growth: 113%
MDA-MB-435 melanoma
  growth: 63.5%
SW-620 colon
  growth: 47.2%
HCT-116 colon
  growth: 26%
HCC-2998 colon
  growth: 68.7%
KM12 colon
  growth: 69.8%

## COc1cc2c(c(OC)c1OC)-c1ccc(OC)c(=O)cc1[C@@H](NC(=O)CCl)CC2
T-47D breast
  growth: 73.7%
BT-549 breast
  growth: -48.8% (active)
MDA-MB-435 melanoma
  growth: 8% (active)
SW-620 colon
  growth: 21.3%
HCT-116 colon
  growth: -39.3% (active)
HCC-2998 colon
  growth: 5.69% (active)
KM12 colon
  growth: -10.3% (active)

## O=C1N[C@@H]2NC(=[N+]3CCOCC3)N[C@@H]2N1
T-47D breast
  growth: 101%
BT-549 breast
  growth: 110%
MDA-MB-435 melanoma
  growth: 105%
SW-620 colon
  growth: 98.8%
HCT-116 colon
  growth: 104%
HCC-2998 colon
  growth: 108%
KM12 colon
  growth: 107%

## CN(C)CCNC(=O)c1cccc(-c2cnc3ccc(-c4ccc5c(c4)OCO5)nn23)c1
T-47D breast
  growth: 75.2%
BT-549 breast
  growth: 80.7%
MDA-MB-435 melanoma
  growth: 86%
SW-620 colon
  growth: 52.8%
HCT-116 colon
  growth: 5.58% (active)
HCC-2998 colon
  growth: 77.3%
KM12 colon
  growth: 17.6%
